96 compounds from PubChem BioAssay AID868 (SRMLSC, 2007) can be followed below.

The campaign covered roughly 190,000 compounds. About 3,500 (1.8%) were called active. The sample holds actives, similar compounds and a random draw of the others, so the mix is not that of the screen.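 Rule for the calls: active = inhibition above a set limit, 3 SD over mean compound inhibition (cut at about 8.4% in these data); inactive = the rest.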

The nature of the assay: RAM signaling blockers in budding yeast – dse1pr::URA3 reporter, 5-FOA selection, primary screen (AID 868).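 Note: 0% = DMSO-only wells with no growth and 100% = 10 µM 1-NA-PP1 full growth; inhibition rescues growth on 5-FOA so higher OD means more RAM inhibition.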 Conditions: S. cerevisiae dse1pr::URA3 reporter, 5-FOA growth OD615, 2 d; at 50 µM; hits give high values; analog-sensitive cbk1-as2 kinase mutant strain.
As a reminder, the inhibition is the drop in the measured response relative to a control, in per cent. As to `Cc1c(C=O)c2ccccc2n1CC(=O)O`, the inhibition was 0% (inactive).
The value for `COc1cc(OC)cc(C(=O)Nc2ccc(S(=O)(=O)Nc3cc(C)on3)cc2)c1` was 3.99% (inactive); that for `O=C(COC(=O)c1n[nH]c2ccccc12)NCc1ccccc1` was 8.45% (active); that for `Nc1nc(SCc2ccccc2Cl)n[nH]1` was 2.44% (inactive).
As to `C=CCOCCN(C)C1=NS(=O)(=O)c2ccccc21`, the inhibition is 2.38% (inactive).
Turning to `Cc1ccc(N2C(=O)C3CC3C2=O)cc1` (stereo unspecified), the inhibition is 0% (inactive).
In the case of `C=C(C)CNC(=S)N/N=C/c1ccccc1OCC(=O)O`, the inhibition was 0% (inactive).
As to `COc1cc(N2C(=O)c3ccccc3C2=O)c(Cl)cc1C(=O)OCC(=O)N1CCOCC1`, the inhibition was 0.61% (inactive).
As to `O=C(COC(=O)CNC(=O)c1ccccc1F)NCC(F)(F)F`, the inhibition is 3.2% (inactive).
Turning to `Cn1nnnc1-c1cc(Cl)cc(Cl)c1`, the inhibition is -0.86% (inactive).
For `COc1ccc([N+](=O)[O-])cc1NC(=O)CC1SC(=Nc2cccc(C)c2C)N(/N=C(\C)c2ccc(C)cc2)C1=O` (stereo unspecified), the inhibition was 9.07% (active).
For the compound `COc1ccc(C(=O)CN(C(=O)c2ccc(Cl)cc2)N2C(=O)c3ccccc3C2=O)cc1`, the inhibition is 4.27% (inactive).
In the case of `S=c1[nH]nc(/C=C/c2ccccc2)o1`, the inhibition was -1.49% (inactive).
Regarding `O=C(CN1CCN(c2nc(-c3ccccc3)cs2)CC1)NCc1ccc2c(c1)OCO2`, the inhibition was 0.34% (inactive).
As to `CCOc1ccc(C(=O)Nc2cccc(-c3ccc4nncn4n3)c2)cc1`, the inhibition was 3.23% (inactive).
`Cc1cc(=O)[nH]c(N/N=C/c2c(C)nn(-c3ccccc3Cl)c2Cl)n1`: the inhibition is 1.7% (inactive).
Consider `CCOc1cc(NC(=O)c2ccccn2)c(OCC)cc1NC(=O)c1ccc(OC)cc1`, for which the inhibition was 10.6% (active).
`CCOc1ccc(NC(=S)N2CCCCCC2)cc1`: the inhibition was 0.12% (inactive).
`CC(NC(=S)NC1CCCCC1)C(c1ccccc1)N1CCOCC1` (stereo unspecified): the inhibition was 0.28% (inactive).
For the compound `C=CCN(c1ccc(C(=O)Nc2cc(C)cc(C)c2)cc1)S(C)(=O)=O`, the inhibition was 1.58% (inactive).
Regarding `Cc1ccc(C(C[N+](=O)[O-])c2c(C)cc3ccccn23)cc1` (stereo unspecified), the inhibition was 5.1% (inactive).
In the case of `CCN(CCn1cccn1)Cc1nc(-c2ccc(C(=O)OC)cc2)no1`, the inhibition was 0.13% (inactive).
With `CCC(C(=O)Nc1ccc(C(C)C)cc1)c1ccccc1` (stereo unspecified), the inhibition is 3.4% (inactive).
In the case of `CCOC(=O)c1c(NC(=S)NC(=O)c2ccco2)sc2c1CCCC2`, the inhibition is 4.55% (inactive).
To `O=C1Cc2ccccc2Sc2ccc(Cl)cc21` belongs 9.58% (active); to `COC(=O)Cc1csc(Nc2c(C)n(C)n(-c3ccccc3)c2=O)n1`, 1.09% (inactive).
As for `COc1ccc(C2CC(c3cccs3)=NN2C(=O)CSc2nnc(N)s2)cc1OC` (stereo unspecified), the inhibition is 1.88% (inactive).
For `O=C(N/N=C\c1ccc(-c2ccc(Cl)c(Cl)c2)o1)C(=O)N1CCCC1`, the inhibition is 8.47% (active).
To `OCC(CO)(CO)NCc1ccc(-c2ccccc2)cc1` belongs 1.38% (inactive); to `N#C/C(=C(/O)COC(=O)COc1ccc(Cl)cc1)c1nc2ccccc2[nH]1`, 3.15% (inactive); to `Cc1cccc(NC(=S)N2CCCC(c3nc4ccccc4[nH]3)C2)c1` (stereo unspecified), 1.53% (inactive).
As to `COc1cccc(NC(=S)N(CCc2c(C)[nH]c3ccccc23)Cc2ccco2)c1`, the inhibition was 7.14% (inactive).
Take `Cc1cc(C)n2nc(SCC(N)=O)nc2n1`: the inhibition is -0.25% (inactive).
As to `COc1ccc(CCNC(=O)CC2SC(=Nc3cc(C)cc(C)c3)NC2=O)cc1OC` (stereo unspecified), the inhibition was 1.51% (inactive).
Consider `COc1ccc([N+](=O)[O-])cc1NC(=O)c1ccc(N(Cc2ccccc2C)S(C)(=O)=O)cc1`, for which the inhibition was 4.39% (inactive).
To `CCOc1ccc(CN(Cc2ccco2)C(c2cccs2)c2nnnn2C(C)(C)C)cc1` (stereo unspecified) belongs 15.1% (active); to `CCOC(=O)C1(CC2CCCCO2)CCN(Cc2nc(-c3cccs3)oc2C)CC1` (stereo unspecified), 0.26% (inactive).
For the compound `COc1ccc(C(=O)CSc2nnc(COc3ccccc3)n2Cc2ccco2)cc1`, the inhibition was 9.29% (active).
In the case of `Cc1ccc(C(=O)NCCNS(=O)(=O)c2ccccc2)cc1`, the inhibition is 0.27% (inactive).
In the case of `COc1ccc(OCCCn2cccc2/C=C2/C(=N)N3OC(C)=CC3=NC2=O)cc1`, the inhibition was 12.5% (active).
Turning to `Fc1ccc(-c2nnc(CSc3nnc(-c4ccc5c(c4)OCO5)o3)o2)cc1`, the inhibition was 3.54% (inactive).
As for `COc1c(C)cc(C(=O)C2CCCN(S(=O)(=O)c3c(C)noc3C)C2)cc1C` (stereo unspecified), the inhibition was 5.32% (inactive).
With `C/C=N/NC(=O)CCCC(=O)N/N=C/C`, the inhibition was 0.88% (inactive).
For `Cc1cccc(C(=O)OCC(=O)Nc2sc3c(c2C#N)CCC3)c1`, the inhibition is 3.27% (inactive).
For `Cc1ccc(-c2csc3nnc(SCC(=O)NCc4ccco4)n23)cc1`, the inhibition was 0.13% (inactive).
Regarding `Cc1c(C(=O)NCCN2C(=O)S/C(=C\c3cccs3)C2=O)cccc1[N+](=O)[O-]`, the inhibition was 2.49% (inactive).
With `O=c1c(-c2ccccc2)cnc2n1CCS2`, the inhibition is 0.49% (inactive).
Regarding `COc1ccc(S(=O)(=O)Nc2cccnc2)c(Cl)c1Cl`, the inhibition was 2.49% (inactive).
With `O=c1oc2ccccc2cc1-c1csc(Nc2ccc(O)cc2)n1`, the inhibition was 11.1% (active).
To `COc1cccc(CC2(CO)CCCN(CC3=Cc4cc(OC)ccc4OC3)C2)c1` (stereo unspecified) belongs 0.13% (inactive); to `Cc1cc(C2=NNC(=Nc3ccc(S(=O)(=O)N4CCOCC4)cc3)SC2)c(C)n1CC1CCCO1` (stereo unspecified), 5.9% (inactive).
With `Cc1ccc(NC(=O)C(=O)NCc2ccco2)c(C)c1`, the inhibition was 4.33% (inactive).
With `CC(C)=C1C2CCC1C1C(=O)N(NC(=O)c3ccco3)C(=O)C21` (stereo unspecified), the inhibition was -1.09% (inactive).
Take `Cc1cc(C)nc(NS(=O)(=O)c2ccc(N/C=C\C(=O)c3cccs3)cc2)n1`: the inhibition was 3.54% (inactive).
The value for `S=c1[nH]nc(CSCc2ccc(Cl)cc2Cl)n1-c1ccccc1` was 4.95% (inactive); that for `NC(=O)COc1ccc(NC(=O)c2ccccc2-c2ccccc2)cc1` was 0.63% (inactive); that for `Cc1ccc(NC2=C(Cl)C(=O)OC2OC(=O)c2ccccc2C)cc1` (stereo unspecified) was 12.9% (active).
On to `COc1ccc(OC)c(CNC(=O)c2cc(=O)[nH]c3ccc(S(=O)(=O)N4CCCC4)cc23)c1`, for which the inhibition is 2.57% (inactive).
For `NS(=O)(=O)c1ccc(CCNC(=O)c2ccc([N+](=O)[O-])cc2[N+](=O)[O-])cc1`, the inhibition was 0% (inactive).
The value for `COC(=O)C(C)NC(=O)COc1ccc2ccccc2c1` (stereo unspecified) was 1.01% (inactive); that for `O=C(Cc1coc2ccc3ccccc3c12)NCc1cccs1` was 1.23% (inactive).
With `CN(C)c1nnnn1-c1ccc(Cl)cc1`, the inhibition was -0.37% (inactive).
With `CCCN(CCC)C(=S)Nc1cc(C(=O)OC)ccc1C(=O)OC`, the inhibition is -0.65% (inactive).
For the compound `Cc1nn(-c2ccccc2)c(C)c1/C=C/C(=O)OC(C)C(N)=O` (stereo unspecified), the inhibition was 1.08% (inactive).
Consider `O=C(c1ccncc1)c1ccc([N+](=O)[O-])cc1`, for which the inhibition was 0.73% (inactive).
On to `Cn1c(N)c(C(=O)COC(=O)c2ccccc2NCc2ccco2)c(=O)n(C)c1=O`, for which the inhibition was 1.05% (inactive).
To `COc1ccc(-c2nnc(SCc3cccnc3)o2)cc1` belongs 0.36% (inactive); to `COc1cc(C2C(C(=O)c3ccc(C)o3)=C(O)C(=O)N2CCc2ccccc2)ccc1O` (stereo unspecified), 9.49% (active).
Consider `COc1cc(/C=C(\C#N)C(=O)Nc2ccc3ccccc3c2)c([N+](=O)[O-])cc1OC`, for which the inhibition is -0.51% (inactive).
The value for `CCc1nnc(NC(=O)c2sc3nc(C)cc(COC)c3c2N)s1` was 1.25% (inactive).
In the case of `Cc1ccc(C(=O)/C=C/Nc2ccc(S(=O)(=O)Nc3onc(C)c3C)cc2)cc1`, the inhibition is 11% (active).
For `COC(=O)Cc1ccc(Oc2ncc(C(F)(F)F)cc2Cl)cc1`, the inhibition is 0.6% (inactive).
Turning to `CSc1ccccc1-c1nnc(-c2ccc(Cl)cc2)o1`, the inhibition was 15.5% (active).
The value for `COC(=O)CSc1nc(C2CC2)nc2ccccc12` was -0.4% (inactive).
Consider `N#Cc1ccc(C(=O)Nc2nc(-c3cccs3)c(C(=O)C(F)(F)F)s2)cc1`, for which the inhibition was 3.01% (inactive).
Turning to `C/C(CCC(=O)OC[C@H]1O[C@H](C#Cc2ccccc2)C=C[C@@H]1Oc1ccc(C)cc1)=N\OC[C@@H](O)[C@H]1O[C@@H]2OC(C)(C)O[C@@H]2[C@H]1O`, the inhibition is 11.1% (active).
With `c1ccc(-c2csc(N3CCc4ccccc4C3)n2)cc1`, the inhibition was 12% (active).
With `Cc1ccc(S(=O)(=O)c2c(N)n(C)c3nc4ccccc4nc23)cc1`, the inhibition was 12.3% (active).
To `N#C/C(=C\c1ccccc1C(F)(F)F)C(=O)Nc1ccccc1F` belongs 1.21% (inactive); to `Clc1ccccc1CSc1nnc(-c2ccco2)c(-c2ccco2)n1`, 16% (active); to `CCOc1ccccc1/C=N/NC(=O)CNC(=O)COc1ccccc1`, 1.01% (inactive).
The value for `CCn1c(COc2ccc(OC)cc2)nnc1SCC(=O)Nc1cc(OC)ccc1OC` was 0.11% (inactive); that for `COc1ccc2c(c1)CCC/C2=N\OC(=O)c1ccccc1F` was 0% (inactive).
The value for `CCOc1cc(C2C(C(=O)OC(C)C)=C(C)NC3=C2C(=O)CCC3)cc([N+](=O)[O-])c1O` (stereo unspecified) was 3.44% (inactive); that for `COC(=O)CCCCCN1C(=O)NC(c2ccc(-c3ccccc3)cc2)C(C(=O)OCc2ccccc2)=C1C` (stereo unspecified) was 15.8% (active); that for `OC1CSc2nc3ccccc3n2C1` (stereo unspecified) was 0% (inactive).
`Cc1ccc2[nH]c(=O)c(CN(CC3COCCO3)C(=O)Nc3ccccc3C)cc2c1` (stereo unspecified): the inhibition was 0.63% (inactive).
On to `CCC(=O)Nc1sc(C(=O)Nc2ccccc2)c(C)c1C(=O)OC`, for which the inhibition was -0.53% (inactive).
To `O=C(NC(=S)Nc1cccc(-c2ccc(CO)o2)c1)c1cccs1` belongs 9.61% (active).
The value for `Cc1cc(C)n(Cc2cnc(N3CCOCC3)s2)n1` was 0.36% (inactive); that for `COc1ccc(C(=O)OCC(=O)NCC2CCCCC2)cc1S(=O)(=O)N1CCCc2ccccc21` was 2.15% (inactive); that for `Cc1cccc(N=Nc2c(C)[nH]n(-c3ccccc3)c2=O)c1` was 7.54% (inactive).
Turning to `Cc1ccc(C(=O)N/C(=C\c2ccco2)C(=O)N2CCSCC2)cc1C`, the inhibition was -0.85% (inactive).
On to `COC(=O)c1ccc(C2C(Oc3ccccc3C)C(=O)N2CCc2ccc(OC)c(OC)c2)cc1` (stereo unspecified), for which the inhibition is 12.4% (active).
Take `CN(C)S(=O)(=O)c1ccc(NC(=O)N2CCOCC2)cc1`: the inhibition is 0.13% (inactive).
For the compound `CN(C)c1ccnc(Nc2ccc(F)cc2)c1C#N`, the inhibition is 0.51% (inactive).
